Results filed as inconclusive are left out. Entries that show only a call come without a potency. Calls of active or inactive are those of the source. The call rests on the fitted dose curve; in most records, active means well fitted inhibition curve with a large enough effect; inconclusive means small, poorly fitted or top-dose-only effect; inactive means flat fitted curve, though single readings scatter.
Potency means the concentration at half of the fitted maximal effect.

Phospholipid hydroperoxide glutathione peroxidase GPX4 (Homo sapiens), sequence (P36969 whole entry, looked up): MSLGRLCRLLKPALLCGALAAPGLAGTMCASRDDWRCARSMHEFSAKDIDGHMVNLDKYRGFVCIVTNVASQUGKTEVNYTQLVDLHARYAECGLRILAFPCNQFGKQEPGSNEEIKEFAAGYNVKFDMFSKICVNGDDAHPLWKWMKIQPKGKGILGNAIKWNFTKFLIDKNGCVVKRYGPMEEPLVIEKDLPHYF

This assay concerns the target Phospholipid hydroperoxide glutathione peroxidase GPX4 (Homo sapiens) (UniProt P36969). Briefly: Primary qHTS Assay for Inhibitors of Recombinant Selenoprotein Glutathione Peroxidase 4 (GPX4) (AID 1845192). Further: nearly all actives have a fitted effect of over 65% in size. Particulars: recombinant GPX4, GR-coupled NADPH fluorescence, 15 min; series mostly up to 50 µM. An excerpt: Assay Provider: Elias S.J. Arner MD PhD.
Department of Medical Biochemistry and Biophysics
Karolinska Institutet, Solna, Stockholm, Sweden
Selenoprotein glutathione peroxidases (GPX), like the ubiquitously expressed GPX1 and the ferroptosis modulator GPX4, enact their antioxidant activities by reducing hydroperoxides using glutathione. […] GPX1 and GPX4 inhibitors have thus shown promise as anti-cancer agents. Existing inhibitors are often promiscuous, or modulate GPX activity only indirectly, so novel direct inhibitors identified through screening against GPX1 and GPX4 could be valuable. Here, we developed optimized glutathione reductase (GR)-coupled GPX assays for the biochemical high-throughput screen (HTS) of almost 12,000 compounds with known mechanisms of action. Initial hits were triaged using a GR counter-screen, assessed for isoform specificity using a separate GPX2 assay, and were assessed for general selenocysteine-targeting activity using a thioredoxin reductase (TXNRD1) assay. With this suite of assays, we identified novel GPX1/GPX2- and GPX4-specific inhibitors and can here present a validated pipeline for future discovery research for selenoprotein-targeting agents.
SEQUENCE No. (e.g., 1, 2, 3, etc.); […] (e.g., Cells, Incubation, Reagent, etc.); VALUE; DESCRIPTION.
1; Reagent 1; 3 uL; 333.33 nM GPx4 enzyme or no enzyme control in 1536-well, black, solid Greiner assay plate.
2; Compound; 25 nL; Kalypsis pin tool (Wako USA) equipped with a 1536-well pin head.
3; Incubation; 30 min; room temperature.
4; Reagent 2; 1 uL; 500 nM GR, 5 mM GSH, 2.5 mM NADPH solution
5; Reagent 3; 1 uL; 2.5 mM CHP in 50% EtOH.
6; Detection; Fluorescence; ViewLux microplate reader, excitation 340 nm and emission 450 nm.
7; Incubation; 15 min; room temperature.
8; Detection; Fluorescence; ViewLux microplate reader, excitation 340 nm and emission 450 nm.
NOTES (numbers refer to Sequence numbers above)
1. 3 µL of 333.33 nM GPX4 and 0.016% BSA in assay buffer (50 mM Tris-HCl, 2 mM EDTA (pH 7.5), 150 mM NaCl) was added to columns 3-48 of 1536-well plates using a BioRAPTR Flying Reagent Dispenser (Let's Go Robotics (LGR), Carlsbad, CA). A no-enzyme control (0.01% BSA in TES assay buffer) was added to columns 1-2.
2. 25 nL, library and DMSO controls were added to each well with a pin tool (Kalypsys).
3. The assay plates were incubated for 30 minutes at room temperature.
4. 1 µL of master mix (500 nM glutathione reductase (GR), 5 mM reduced glutathione (GSH), 2.5 mM NADPH in assay buffer) was added.
5. 1 µL of cumene hydroperoxide (CHP) ([2.5 mM] in 50% EtOH) was then added within 5 minutes to initiate the reaction. Final concentrations were: 200 nM GPX4, 1 mM GSH, 0.5 mM CHP, 0.5 mM NADPH, 100 nM GR, 0.01% BSA.
6. Initial fluorescence readout (t=0) at 340/450 nm was measured using a ViewLux multimodal detector (PerkinElmer, Waltham, MA).
8. Endpoint fluorescence readout (t=15) at 340/450 nm was measured 15 min after room temperature incubation.
Turning to `CCCCOC(=O)NS(=O)(=O)c1sc(CC(C)C)cc1-c1ccc(Cn2c(CC)nc3c(C)cc(C)nc32)cc1`, the Potency result was “inactive”. On to `NC(=O)c1cc[n+](CC2=C(C(=O)O)N3C(=O)[C@@H](NC(=O)[C@@H](c4ccccc4)S(=O)(=O)[O-])[C@H]3SC2)cc1`, for which the Potency result is “inactive”. With `[Li+]`, the Potency entry was “inactive”. For `O=S(=O)(c1cccc2c(Cl)cccc12)N1CCCNCC1`, the Potency entry was “inactive”.

On to `CC(C)(CO)Cc1cc(C(C)(C)C)c(O)c(C(C)(C)C)c1`, for which the Potency result is “inactive”.

For `Cn1cc(C(F)(F)F)nc1-c1ccc(OCC(O)CNCCOc2ccc(O)c(C(N)=O)c2)cc1` (stereo not given), the Potency result is “inactive”. For the molecule `CCN(CC)CCCCCCCCOC(=O)c1cc(OC)c(OC)c(OC)c1`, the Potency entry was “inactive”. Consider `Nc1ncnc2c1nc(Sc1ccc(Cl)cc1)n2[C@H]1OC2COP(=O)(O)O[C@@H]2C1O` (stereo not given in full), for which the Potency entry is “inactive”. With `CCCCCCCCCC(=O)NC(CN1CCOCC1)[C@H](O)c1ccccc1` (stereo not given in full), the Potency entry is “inactive”. For `N=S(=O)(O)Cc1noc2ccccc12`, the Potency result is “inactive”.

Consider `Cc1cc(Cn2cnc3c2C[C@@H](C(=O)O)N(C(=O)C(c2ccccc2)c2ccccc2)C3)ccc1N`, for which the Potency entry is “inactive”. Consider `C=C(C)C1CC=C(C(=O)O)CC1` (stereo not given), for which the Potency result is “inactive”. Regarding `O=C(O)C1CCCNC1` (stereo not given), the Potency result is “inactive”. On to `COc1cc(/C=C(\C#N)C(=O)Nc2nnc(C(F)(F)F)s2)ccc1OCc1ccc(C(F)(F)F)cc1C(F)(F)F`, for which the Potency result is “inactive”. The entry for `C=CCNc1ncnc2ccc(Br)cc12` is “inactive”. As for `CC(O)C(O)[C@H]1CNc2nc(N)[nH]c(=O)c2N1` (stereo not given in full), the Potency result was “inactive”. Turning to `O=C(O)Cc1c[nH]c2ccc(O)cc12`, the Potency entry was “inactive”. For `NC1(C(=O)O)CCCCC1`, the Potency result was “inactive”. In the case of `O=C(O)c1cc2cc(F)ccc2[nH]1` it was “inactive”. On to `O=c1[nH]c(=O)c2nc3ccccc3nc2[nH]1`, for which the Potency result was “inactive”. On to `CCCn1c(=O)c2[nH]c(-c3ccc(S(=O)(=O)O)cc3)nc2n(CCC)c1=O`, for which the Potency is 11.2 µM (active).

Turning to `CC(=O)NNC(=O)N1Cc2ccccc2Oc2ccc(Cl)cc21`, the Potency entry is “inactive”. The entry for `NC(N)=NC(N)=Nc1ccccc1` is “inactive”.

For the molecule `COc1cc2c(CCNC(C)=O)c[nH]c2cc1O`, the Potency entry was “inactive”. Turning to `OC[C@H]1O[C@@H](n2cnc3cncnc32)[C@H](O)[C@@H]1O`, the Potency entry is “inactive”. Take `NC(N)=[N+]1CCc2ccccc2C1`: the Potency entry is “inactive”. Regarding `COc1ccc2c(c1)CCC1C2CC[C@@]2(C)C1CC[C@@H]2NCCCCCCN1C(=O)C=CC1=O` (stereo not given in full), the Potency entry was “inactive”. Take `Nc1ccc(-c2ccc3ccccc3n2)cc1`: the Potency result was “inactive”.

As to `O=C(N[C@@H](Cc1ccccc1)C(=O)CCl)OCc1ccccc1`, the Potency result is “inactive”.

On to `NC(=Nc1ccccc1)NC(=O)c1nc(Cl)c(N)nc1N`, for which the Potency entry was “inactive”. The entry for `O=C(O)C1=CCCN(CCON=C(c2ccccc2)c2ccccc2)C1` is “inactive”. In the case of `N[C@H]1CONC1=O` it was “inactive”; in that of `COC(=O)C1=C(C)NC(C)=C([N+](=O)[O-])C1c1ccccc1C(F)(F)F` (stereo not given), “inactive”; in that of `NC1CONC1=O` (stereo not given), “inactive”. Regarding `CCCCCCCCCC[Si](C)(C)CCC(=O)NC(Cc1ccc(C)cc1)c1ccccc1` (stereo not given), the Potency entry is “inactive”.

Consider `CCSC(=N)N`, for which the Potency result is “inactive”. Turning to `CC[n+]1c(/C=C/C=C2/N(C)c3ccccc3C2(C)C)sc2ccccc21`, the Potency result is “inactive”. For `CSC(=N)N`, the Potency result is “inactive”. For the molecule `O=c1onc2cnc3ccccc3n12`, the Potency entry was “inactive”. Consider `OCC1NCC(O)C(O)C1O` (stereo not given), for which the Potency result was “inactive”.

The record behind these values is PubChem BioAssay (NCATS).
